According to PubChem BioAssay (Tox21):
Several values for one entry are separate records, joined by “and”; a condition that tells them apart may be missing. Equal values may be shown once. Results filed as inconclusive are left out. Values without a mark were called inactive. Activity calls are given as the source filed them. Calls come from the whole dose curve; as a rule, active = well fitted cell-killing curve with a large enough effect in the repeat runs; inconclusive = weak or mixed curves, or effect the other way; inactive = flat fitted curve, though single readings scatter.

Assay: qHTS RealTime-Glo MT Cell Viability Assay in HEK293 cells - 32 hour (AID 1224868); note: nearly all actives have a fitted effect of over 50% in size; for activity change, negative = cytotoxic: top concentration of the series differs between compounds
Details: RealTime-Glo luminescence; series mostly up to 76.8 µM; activity change, negative = cytotoxic: at the top concentration
Excerpt: National Center for Advancing Translational Sciences [NCATS]
NIH Chemical Genomics Center [NCGC]
U.S. Environmental Protection Agency [EPA]
National Institutes of Environmental Health Sciences [NIEHS]
National Toxicology Program [NTP]
U.S. Food and Drug Administration [FDA]
Measure of cell viability is critical in the cell-base assay. Analysis of cell viability is necessary for the characterization of cell responses to cytotoxic drugs and environmental stress. A RealTime-Glo MT Cell Viability Assay to monitor cell viability in real time of continues cell culture during 40 hours of compound treatment was used to screen Tox21 10K library compounds in Hek293 cells. The RealTime-Glo MT Cell Viability Assay is a nonlytic, homogeneous, bioluminescent method to measure cell viability in real time using a simple, plate-based method. The assay involves adding NanoLuc luciferase and a cell-permeant prosubstrate to cells in culture. Viable cells reduce the proprietary prosubstrate to generate a substrate for NanoLuc luciferase. This substrate diffuses from cells into the surrounding culture medium, where it is rapidly used by the NanoLuc Enzyme to produce a luminescent signal. The signal correlates with the number of viable cells, making the assay well suited for cytotoxicity studies.
Tox21 Assay Protocol Summary:
The mixture of Hek293 cell suspension and reagents were dispensed at 600cells/6 ul/well in 1536-well tissue culture treated black solid bottom plates using a Multidrop dispenser. After the assay plates were incubated at a 37 C/5% CO2 incubator for 5 hours, 23 nL of compounds dissolved in DMSO, positive and negative controls was transferred to the assay plate by a pintool work station. The plates were incubated at 37 C for 40 hours. The luminescence intensity were measured at 0h, 8h, 16h, 24h, 32h and 40h time points using ViewLux plate reader during compound treatment.
% is set by controls: 0 for no effect and ±100 for the full control effect; potency is the fitted concentration of half-maximal effect.

SMILES	activity change, negative = cytotoxic	Potency
NC(=O)c1ccccc1N	0.654%	
Cc1cc(C)c(C=O)c(C)c1	13.2%	
CCN(CC)CCNc1ccc(CO)c2sc3ccccc3c(=O)c12		16.9 µM (active)
CC1(C)C(=O)N(CO)C(=O)N1CO	6.83%	
c1ccc(Nc2cccc3ccccc23)cc1	-9.86%	
CCCCOC(=O)C(C)CC (stereo not given)	-2.08%	
CCC(C)C(=O)OC (stereo not given)	7.82%	
CCOC(=O)COc1ccc(C)cc1	0.901%	
CC1CCCNC1 (stereo not given)	-10%	
O=C[C@H](O)[C@H](O)[C@H](O)CO	-2.93%	
C=CCCCCCCC=C	2.79%	
CCOC(/C=C(\C)CCC=C(C)C)OCC	4.61%	
CCCCCCCCCC(=O)N(C)C	2%	
CCCCCCCCC(C)=O	11%	
CCCCN(C)C	0.506%	
Cc1ccc(-n2[nH]c(C)c(N=Nc3cccc(-c4cccc(C(=O)O)c4)c3O)c2=O)cc1C		23.9 µM (active)
C=CC/C=C/C/C=C/C/C=C/C	2.08%	
CC1=CP(=O)(c2ccccc2)CC1 (stereo not given)	14.8%	
CCN=c1cc2oc3cc(NCC)c(C)cc3c(-c3ccccc3C(=O)OCC)c-2cc1C		1.09 µM (active) and 1.38 µM (active)
OCCCc1cccnc1	-2.72%	

SMILES	activity change, negative = cytotoxic	Potency
C[C@]12CC[C@H]3C(=CCc4cc(O)ccc43)[C@@H]1CCC2=O		49 µM (active)
CN1CN(C)CN(C)C1	-13.8%	
CN(C)CCCN1c2ccccc2Sc2ccc(C(F)(F)F)cc21		21.3 µM (active)
CCC(C)c1ccccc1 (stereo not given)	5.71%	
Cn1cnc2ncnc(N)c21	34.4% [at 35.3 µM]	
CCCCCCCCCCCCCCCCCO	6.41% [at 15.8 µM]	
CCCCCCCCCCCCCCCC	8.74%	
C[Si](C)O[Si](C)C	-9.46%	
CCCCCCCCCCCCCC[n+]1ccccc1		4.9 µM (active)
CCc1ccc(C)nc1	-9.16%	
C=CC(=O)OCC(O)COc1ccccc1 (stereo not given)	8.13%	
CCc1c(C(=O)O)c(=O)cnn1-c1ccc(Cl)cc1	14.2%	
COc1ccc2sc(C(=O)Nc3nnn[nH]3)c(OC(C)C)c2c1		27.4 µM (active)
CSc1ccc2c(c1)N(CCC1CCCCN1C)c1ccccc1S2 (stereo not given)		15.4 µM (active)
CO[Si](CCCNCCNCCN)(OC)OC	5.61%	
CC(C)(C)C1=CC(=O)C=C(C(C)(C)C)C1=O	13.9%	
Cc1c(-c2ccc(O)cc2)n(Cc2ccc(OCCN3CCCCCC3)cc2)c2ccc(O)cc12		3.01 µM (active)
CC(C)c1ccc(O)c(C(C)C)c1	-13.7%	
CCCCCCOc1cc(C)c(O)c(C)c1C		15.7 µM (active)
C/C=C/c1ccc(OC)c(OC)c1	-18%	
